Most compounds without a hit are left out; they make up all but 7.2% or so of the library.
Marburg entry inh = qHTS for inhibitors of binding or entry into cells for Marburg Virus | Marburg virus pseudotyped entry inhibition, cell reporter | Potency, µM (titrated, usually from 37.8 µM), for inactives: top-dose activity change, negative = inhibition, most hits filed as inhibitors | 300,000 tested, 1.8% active | AID 540276, 2011; calls by dose curve; tested in HEK293 cells
HCV inhibitor = qHTS Assay for Inhibitors of Hepatitis C Virus (HCV); Huh7.5.1 HCVcc-Cre infection, luciferase reporter, 44 h; Potency, µM (highest dose often 41.8 µM), for the others: top-dose activity change, negative = inhibition, hits mostly inhibitors; 340,000 tested, 3.4% active; AID 651820, 2012
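Infectious HCV cell culture screen: compound-treated cells (1,000/well, pre-plated 4 h) are infected with HCVcc-Cre at roughly 0.5 moi and grown 44 h. Infection is quantified by luciferase signal after 15 min substrate incubation at room temperature.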
FMDV inh = High Throughput Screening for Foot and Mouth Disease Virus Antivirals; FMDV antiviral cell-based qHTS; Potency, µM (doses to about 57.9 µM), inactives show at the highest dose activity change, negative = inhibition, actives largely listed as inhibitors; 410,000 tested, 1.2% active; calls by dose curve; tested in HEK293T cells; further: read-out not given here; nearly all actives have a fitted effect of over 45% in size
LASV entry inh = qHTS for Inhibitors of binding or entry into cells for Lassa Virus | 300,000 tested, 1.2% active | Lassa virus pseudotype entry inhibition, cell reporter | Potency, µM (series often up to 37.9 µM), without a hit: at the highest dose activity change, negative = inhibition, actives largely listed as inhibitors; calls by dose curve; tested in HEK293 cells; further: nearly all actives have a fitted effect of over 50% in size
Sm TGR block = qHTS Assay for the Inhibitors of Schistosoma Mansoni Peroxiredoxins | Schistosoma mansoni thioredoxin glutathione reductase (TGR), Q962Y6 | purified TGR, DTNB reduction, TNB absorbance 405 nm | Potency, µM (top dose mostly 114 µM), for inactives: at the highest dose activity change, negative = inhibition, hits mostly inhibitors | 360,000 tested, 3% active | AID 485364, 2010; further: nearly all actives have a fitted effect of over 60% in size
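First, TGR (20 nM dispensed) and NADPH were mixed with compound. Second, a 15 min room-temperature incubation followed. Third, further NADPH and then DTNB were added to start the reaction. Finally, TNB absorbance was monitored kinetically.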
RE007 growth inh = qHTS Assay for Inhibitors of the HIV-1 protein Vpr | S. pombe RE007 Vpr strain, BacTiter-Glo ATP luminescence, 24 h | Potency, µM (titrated, usually from 92.2 µM), inactives show at the top dose activity change, negative = less growth, most hits filed as inhibitors | 360,000 tested, 0.21% active; active means well fitted falling curve with a large enough effect; inconclusive means small, poorly fitted or top-dose-only effect; inactive means no such curve, though single readings can be large or run the other way; further: nearly all actives have a fitted effect of over 50% in size
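Fission yeast RE007 carrying one integrated HIV-1 vpr copy, seeded at OD 0.01 in PMG+AL medium with 23 nL pinned compound. Grown 24 h at 30 degrees; viability read by BacTiter-Glo luminescence after 5 min.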
Numbers without * were called inactive; [ ] = another dose, or the depositor's remark. Unless noted, the call rests on the fitted dose curve; in most records, active means well fitted curve in the direction sought with a large enough effect; inconclusive means small, poorly fitted or top-dose-only effect, or another doubt; inactive means no such curve, though single readings can be large; an effect the other way counts as inactive or inconclusive. On the % scale 0 is the no-effect control and ±100 the full control effect; potency means the concentration at half of the fitted maximal effect.

What do the screens show for `C/C(=N/NS(=O)(=O)c1ccc(C(C)C)cc1)c1ccncc1`?
HCV inhibitor: -13%; FMDV inh: 20%; Sm TGR block: 11%; RE007 growth inh: 11%

Results for CC(=O)[C@@H]1[C@@H]2C(=O)N(c3ccc(F)c(Cl)c3)C(=O)[C@@H]2C2c3ccccc3C=CN21 (some centres undefined) ?
HCV inhibitor: -3%; Sm TGR block: 35µM*

What do the screens show for `CCCCCCOC(=O)C(C#N)c1nc2ccccc2nc1N1CCOCC1` (centres undefined)?
Marburg entry inh: 3%; HCV inhibitor: -6%; FMDV inh: 0%; LASV entry inh: -20%; Sm TGR block: -4%; RE007 growth inh: 0%

How did CN(C)c1ccc(C=c2c3cc([N+](=O)[O-])ccc3n3c2cc(-c2ccccc2)[n+]3C)cc1 do in these assays?
Marburg entry inh: inconclusive; HCV inhibitor: inconclusive; FMDV inh: 32µM*; LASV entry inh: 8.9µM*; RE007 growth inh: inconclusive

Results for COc1cc(NC(=O)Cc2nn(C)c(=O)c3ccccc23)cc(OC)c1 ?
Marburg entry inh: inconclusive; HCV inhibitor: 10µM*; FMDV inh: inconclusive; LASV entry inh: -19%; Sm TGR block: -7%; RE007 growth inh: 12%

Results for COc1ccccc1CCn1c(=O)c(-c2ccc(Cl)cc2)nc2cncnc21 ?
FMDV inh: -14%

What do the screens show for `O=C(Cn1c(=O)c(=O)n(Cc2ccccc2)c2ccc(Cl)cc21)Nc1cc(F)ccc1F`?
Sm TGR block: 3%

How did O=C1NC(=O)/C(=C/c2cccc(O)c2)N1 do in these assays?
HCV inhibitor: 3%; FMDV inh: 3%; Sm TGR block: -17%; RE007 growth inh: 10%

How did COc1ccccc1NC(=O)CN1C(=O)CCSc2ccccc21 do in these assays?
Marburg entry inh: -2%[46.1 µM]; FMDV inh: -4%; Sm TGR block: 1%

What do the screens show for `CC(=O)NC(c1ccc(C)cc1)c1cc(Cl)c2cccnc2c1O` (centres undefined)?
Marburg entry inh: 2.8µM*; HCV inhibitor: 5.6µM*; FMDV inh: -19%; LASV entry inh: inconclusive; Sm TGR block: -7%; RE007 growth inh: -18%

What do the screens show for `CC(C)C(NC(=O)OCc1ccccc1)C(=O)OCC(=O)NCc1ccco1` (centres undefined)?
Marburg entry inh: 18%; HCV inhibitor: -8%; FMDV inh: -11%; LASV entry inh: inconclusive; Sm TGR block: 28µM*; RE007 growth inh: -28%

Results for CN(C)CCCCOc1ccccc1-c1ccccc1 ?
Marburg entry inh: 13µM*; HCV inhibitor: 0%; FMDV inh: 10%; LASV entry inh: inconclusive; Sm TGR block: -17%; RE007 growth inh: 7%

Results for NC1=C(Cl)C(=O)c2ccc(S(N)(=O)=O)cc2C1=O ?
Marburg entry inh: 2µM*; HCV inhibitor: 0.56µM*; FMDV inh: 2.5µM*; LASV entry inh: inconclusive; RE007 growth inh: -29%

What do the screens show for `COc1cc(C(=O)Nc2nc(-c3ccc(C)cc3)cs2)ccc1OCC(=O)N1CCOCC1`?
Marburg entry inh: -2%; HCV inhibitor: 11µM*; FMDV inh: 22µM*; LASV entry inh: 7%; Sm TGR block: -2%; RE007 growth inh: -8%

What do the screens show for `C=CCN1C(=O)/C(=C/c2ccc(-c3ccc(F)cc3)o2)SC1=S`?
HCV inhibitor: -9%; FMDV inh: -21%; Sm TGR block: 25µM*; RE007 growth inh: 4%[18.4 µM]

Bioassay records from PubChem.
